# Source: PubChem BioAssay AID743266 (National Center for Advancing Translational Sciences (NCATS), 2014)
# Screen size: about 410,000 compounds; about 310 (0.076%) were called active. About 2% were inconclusive and are not listed. Many of the other results were omitted from the sample, so actives are more common in it than they were. Unmarked numbers belong to inactive results. The call rests on the fitted dose curve; in most records, active means well fitted activation curve with a large enough effect; inconclusive means small, poorly fitted or top-dose-only effect, or another doubt; inactive means no such curve, though single readings can be large or run the other way.
# Biological target: Parathyroid hormone/parathyroid hormone-related peptide receptor (Homo sapiens) (UniProt Q03431)
# Sequence (Q03431 whole entry, looked up): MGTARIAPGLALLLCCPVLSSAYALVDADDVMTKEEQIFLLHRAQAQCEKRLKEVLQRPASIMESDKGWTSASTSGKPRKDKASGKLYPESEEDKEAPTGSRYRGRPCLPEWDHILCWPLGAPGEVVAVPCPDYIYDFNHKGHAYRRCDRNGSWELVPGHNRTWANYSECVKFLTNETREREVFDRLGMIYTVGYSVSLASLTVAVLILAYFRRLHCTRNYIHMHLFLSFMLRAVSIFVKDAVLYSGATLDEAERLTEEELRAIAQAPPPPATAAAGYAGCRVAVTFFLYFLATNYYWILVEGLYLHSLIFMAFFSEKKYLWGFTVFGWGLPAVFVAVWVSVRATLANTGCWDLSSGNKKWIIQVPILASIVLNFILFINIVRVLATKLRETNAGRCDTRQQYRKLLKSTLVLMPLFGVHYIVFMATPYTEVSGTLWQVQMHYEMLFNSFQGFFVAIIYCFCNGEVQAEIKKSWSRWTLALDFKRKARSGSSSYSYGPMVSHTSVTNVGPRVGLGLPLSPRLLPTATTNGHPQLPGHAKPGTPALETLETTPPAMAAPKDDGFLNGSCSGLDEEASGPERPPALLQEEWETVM
# Assay: qHTS for PTHR1 Agonists: Primary Screen; further: nearly all actives have a fitted effect of over 55% in size
# Settings: HEK293 GP2 PTHR1 cells, GloSensor cAMP luminescence, 1 h; series mostly up to 115 µM; activation: at the top concentration
# From the text: The goal of the proposed studies is to discover new compounds that act as potent agonists on the parathyroid hormone receptor type-1 (PTHR1). The PTHR1 plays critical roles in maintaining blood calcium and phosphate levels, as well as in controlling bone remodeling. PTHR1 agonists could thus be useful for treating diseases such as hypoparathyroidism and osteoporosis. In the former disease, an agonist drug would help maintain normal blood calcium and phosphate levels under conditions of parathyroid hormone deficiency. In the latter disease, an agonist drug would stimulate new bone formation and thus reduce the risk of fracture, under conditions of bone fragility, as occurs in aging.
# To that end, we performed a quantitative high-throughput screening (qHTS) of the Molecular Libraries Probe Centers Network (MLPCN) compound libraries at the NIH Chemical Genomics Center (NCGC) for the parathyroid hormone receptor type-1 (PTHR1) using a unique HEK-293-derived cell line (GP2) that expresses the PTHR1 and a glosensor cAMP reporter construct.
# NIH Molecular Libraries Probe Production Centers Network [MLPCN]
# NIH Chemical Genomics Center [NCGC]
# Assay Submitter (PI): Thomas Gardella, Massachusetts General Hospital
# 4 microL are dispensed into a 1536-well micro plate to yield 3,000 cells/well. The plates are then incubated overnight, after which 4 microL of 0.5 mM of BIoTium Luciferin plus 0.5 mM IBMX are added. They are then incubated at 37 degree for one hour before 23 nL of compounds are added through pinning and then incubated at 37 degree again for another hour. After the plates are kept at room temperature for 15 min before they are read on the ViewLux to measure luminescence.
# Potency means the concentration at half of the fitted maximal effect.
SMILES,activation,outcome,Potency
CCCN1CCN(CCCNC(=O)Cn2nc(CC)n3c(cc4occc43)c2=O)CC1,11.6%,–,–
COC(=O)c1cc2occc2n1Cc1nc(-c2ccc(C)cc2)oc1C,-6.46%,–,–
Cc1ccc(OCC(=O)Nc2ccc(Cl)c(-c3nc4ccccc4[nH]3)c2)cc1C,-22.3%,–,–
CCOC(=O)C1CCN(c2nc3c(S(=O)(=O)c4ccc(CC)cc4)nnn3c3ccc(Cl)cc23)CC1,-39.7%,–,–
Cc1ccc(C)n1-c1nnc(N2CCC(C(=O)NCc3ccccc3Cl)CC2)s1,–,inactive,–
CCCCC(=O)OC1=CN(Cc2ccccc2)S(=O)(=O)c2ccccc21,–,inactive,–
CC1CCCN(c2cc3c(cc2F)c(=O)c(S(=O)(=O)c2cccc(Cl)c2)cn3Cc2ccccc2)C1 (centres undefined),-0.749%,–,–
COCCNS(=O)(=O)c1cc(-c2nn3c(C)nnc3c3ccccc23)ccc1C,–,inactive,–
Cn1c(COc2ccccc2C(C)(C)C)nc2ccccc21,-14.1%,–,–
CCCCN(CC)CCCNC(=O)c1nn(C)c2c1CS(=O)(=O)c1ccccc1-2,–,inactive,–
COc1ccc(NC(=O)C2CCN(c3ccc(Sc4ccc(C)cc4)nn3)CC2)c(OC)c1,-16.3%,–,–
COc1ccc(CNc2nc(-c3ccc(Cl)cc3)cc(C(F)(F)F)n2)cc1,–,inactive,–
COc1ccc(Cn2ccnc2SCC(=O)Nc2ccc3c(c2)OCO3)cc1,–,inactive,–
Cc1ccc(C)c(N2CCN(C(=O)CN3C(=O)COc4ccc(S(=O)(=O)N5CCCCCC5)cc43)CC2)c1,7.52%,–,–
CSc1nn(Cc2cccc(C)c2)c(N)c1S(=O)(=O)c1ccccc1,–,inactive,–
O=C(CSc1nccn1C1CCCC1)Nc1cc(C(F)(F)F)ccc1Cl,-85.1%,–,–
CCOC(=O)c1c(NC(=O)Cc2coc3ccc(CC)cc23)sc2c1CCC2,-14%,–,–
CC(=O)c1ccc(N2CCN(c3nc4c(S(=O)(=O)c5ccccc5)nnn4c4ccc(Cl)cc34)CC2)cc1,-11.3%,–,–
COc1cccc(CNC(=O)CCC(=O)N2CC3CCCN3c3ccccc32)c1 (centres undefined),-22.2%,–,–
COc1ccc(N2CCN(S(=O)(=O)c3ccc(-c4coc(C)n4)cc3)CC2)cc1,-12.8%,–,–

SMILES,activation,outcome,Potency
CC(CCCc1ccccc1)NC(=O)c1nn(-c2ccc(Cl)cc2)nc1CO (centres undefined),-11%,–,–
CCN1CCN(CCCNC(=O)c2cnn(-c3ccc(C)cc3C)c2C2CCN(C(=O)OC(C)(C)C)CC2)CC1,-12.3%,–,–
CCOC(=O)C1CCN(c2ncnc3c2c(-c2ccccc2)cn3-c2cccc(C)c2)CC1,-9.28%,–,–
CCc1nc2c(cnn2-c2ccc(C)cc2)c(=O)n1-c1ccc(C)cc1,-39.6%,–,–
COc1ccccc1CNC(=O)Cn1nc(C)c2nn(-c3ccc(Cl)cc3)c(C)c2c1=O,-25.9%,–,–
COc1ccccc1N1CCN(CCCNC(=O)c2cnn(-c3ccccc3Cl)c2C2CCN(C(=O)OC(C)(C)C)CC2)CC1,–,inactive,–
Cc1ccc(-c2nc3cccc(C)n3c2Nc2ccc3c(c2)OCCO3)cc1,–,inactive,–
CC1CCN(S(=O)(=O)c2ccc3c(c2)N(CC(=O)NCc2ccccc2Cl)C(=O)CO3)CC1,–,inactive,–
Cc1ccn2c(Nc3ccc4c(c3)OCCO4)c(-c3ccc(C)s3)nc2c1,-23.9%,–,–
Cc1ccc(CCNC(=O)C2CCN(c3nnc(-n4cccc4CNc4ccc(C)cc4)s3)CC2)cc1,1.18%,–,–
CCOCCCNC(=O)c1cn(CC)c2ccc(S(=O)(=O)N3CCc4ccccc4C3)cc2c1=O,–,inactive,–
CCCCN(C)CCCNC(=O)CN1N=C(c2ccc(OC)cc2)CCC1=O,–,inactive,–
CCOc1ccc(CNC(=O)C2CCCN(S(=O)(=O)N(CC)c3ccc(OCC)cc3)C2)cc1 (centres undefined),-6.06%,–,–
COc1ccccc1C(=O)Nc1c(C(=O)N(C)Cc2ccccc2)sc2nc(C)c(Cl)c(C)c12,-3.73%,–,–
CCCn1c2ccccc2c2cnn(CC(=O)NCCCN3CCCCC3CC)c(=O)c21 (centres undefined),–,inactive,–
Cc1ccc(CNC(=O)CCc2c(C)nc3nc(CNC(=O)OC(C)(C)C)nn3c2C)cc1,-17.4%,–,–
CSc1nc(-c2ccc(F)cc2)nc2c1Cc1c(CO)cnc(C)c1O2,-3.85%,–,–
O=C(NC1CCCCC1)c1ccc(Cn2c(SCc3ccccc3)nc3cccnc32)cc1,–,inactive,–
Cc1nn2c(=O)cc(COC(=O)CNC(=O)c3ccc(F)cc3)nc2s1,–,inactive,–
COc1ccc(N2CCN(Cc3nc4c(c(=O)[nH]c(=O)n4C)n3Cc3ccc(Cl)cc3)CC2)cc1,-14.2%,–,–

SMILES,activation,outcome,Potency
COc1ccc2c(c1)c(N1CCCC1=O)c(C(=O)Nc1ccc(OC)c(Cl)c1)n2C,-20.4%,–,–
O=C(NCCCO)c1nn(-c2ccc(Cl)cc2)nc1CO,–,inactive,–
CCCn1c2ccccc2c2cnn(CC(=O)NCC3CCN(Cc4ccc(C)cc4)CC3)c(=O)c21,-10.4%,–,–
O=C(O)c1ccc(CSc2nc3cccnc3n2Cc2cccc(F)c2)cc1,-22.9%,–,–
CN1C(=O)c2ccccc2Sc2ccc(NC(=O)Cc3ccc(Cl)cc3)cc21,-73.4%,–,–
CC(C)c1ccc(NC(=O)c2ccc(Cn3nc(N4CCN(c5ccccc5)CC4)ccc3=O)o2)cc1,-7.89%,–,–
CC1=C(c2ccc(C)c(C)c2)S(=O)(=O)NC1=NCc1ccccc1Cl,-38.2%,–,–
CCOc1ccccc1CNC(=O)c1ccc(-n2c(C)cc3c2CCC(C)C3)cc1 (centres undefined),–,inactive,–
Cc1ccc(-c2cnc(NCc3ccc(C(C)C)cc3)n2C)cc1,-25.2%,–,–
Cc1cccc(N2CCN(C(=O)Cn3ncc4c5ccccc5n(C)c4c3=O)CC2C)c1 (centres undefined),-6.58%,–,–
CC(C)CN(Cc1c(O)ccc2c(=O)c(-c3ccccc3)coc12)CC(C)C,–,–,35.5 µM (active)
Cc1cccc(N2CCN(c3ccc(C(=O)O)cc3NC(=O)c3ccccc3F)CC2C)c1 (centres undefined),-4.85%,–,–
Cn1c(=O)sc2cc(NS(=O)(=O)c3ccc(C(C)(C)C)cc3)ccc21,–,inactive,–
COc1ccccc1-c1cc2nc(C)c(CCC(=O)NC3CCCCC3)c(C)n2n1,–,inactive,–
COc1ccccc1CNC(=O)CS(=O)(=O)c1cccc2nsnc12,-27.3%,–,–
CCc1nn(CC(=O)N2CCN(c3ccc(Cl)cc3)CC2)c(=O)c2cc3occc3n12,-30.1%,–,–
Cn1c(=O)c(C(=O)O)nn(-c2ccccc2)c1=O,–,inactive,–
CCN(Cc1ccccc1)Cc1c(O)ccc2c(=O)c(-c3ccc(Cl)cc3Cl)coc12,–,inactive,–
COc1ccc(OC)c(-n2nnc(-c3nc(-c4cc(OC)c(OC)c(OC)c4)no3)c2C)c1,–,inactive,–
